Calls of active or inactive are those of the source. How the source made its calls: active means hit-call score of the fitted dose curve at least 0.9, where 1 is the maximum; inactive means score below 0.9.

Read-out in experiment [1]: TIMP metallopeptidase inhibitor 1 (TIMP1), TIMP1 (gene 7076)
The experiment in a line: BSK_hDFCGF_TIMP1: BioMAP Diversity Plus: hDFCGF Assay for TIMP metallopeptidase inhibitor 1 (TIMP1) Biomarker Activity (AID 2283062). The conditions noted are these: primary human foreskin fibroblasts; actives raise or lower the signal. In outline: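 Primary human foreskin fibroblasts in the hDFCGF system were dosed with compound for 24 h, then TIMP-1 was measured by ELISA. Activity was fitted bidirectionally relative to DMSO control; parallel SRB staining assessed cytotoxicity.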

Read-out in experiment [2]: Monokine induced gamma interferon (MIG), CXCL9 (gene 4283)
Kind of experiment: BSK_hDFCGF_MIG: BioMAP Diversity Plus: hDFCGF Assay for Monokine induced gamma interferon (MIG) Biomarker Activity (AID 2283063). As to conditions: primary human foreskin fibroblasts; actives raise or lower the signal. In outline: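 ELISA read-out of MIG from primary human dermal fibroblasts 24 h post-dosing. Gain or loss of signal fitted bidirectionally, DMSO as baseline.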

Read-out in experiment [3]: Matrix Metallopeptidase 1 (MMP1), MMP1 (gene 4312)
The experiment in a line: BSK_hDFCGF_MMP1: BioMAP Diversity Plus: hDFCGF Assay for Matrix Metallopeptidase 1 (MMP1) Biomarker Activity (AID 2283064). The conditions noted are these: primary human foreskin fibroblasts; actives raise or lower the signal. In outline: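 ELISA read-out of MMP1 from human foreskin fibroblasts (primary skin cells), 24 h post-dose. Gain or loss of signal was fitted bidirectionally versus DMSO negative control; cytotoxicity was checked by SRB in parallel cultures.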

Read-out in experiment [4]: Vascular cell adhesion molecule 1 (VCAM1), VCAM1 (gene 7412)
The experiment in a line: BSK_hDFCGF_VCAM1: BioMAP Diversity Plus: hDFCGF Assay for Vascular cell adhesion molecule 1 (VCAM1) Biomarker Activity (AID 2283065).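 On AC50: VCAM-1 protein level quantified by ELISA after 24 h chemical exposure.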 As to conditions: primary human foreskin fibroblasts; actives raise or lower the signal. The gist of the method:
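Primary human foreskin fibroblasts (hDFCGF system) were dosed with chemical and VCAM-1 was measured by ELISA 24 h later. Bidirectional curve fitting used DMSO as negative control and activity baseline.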

Read-out in experiment [5]: Intercellular Adhesion Molecule 1 (ICAM1), ICAM1 (gene 3383)
The experiment in a line: BSK_KF3CT_ICAM1: BioMAP Diversity Plus: KF3CT Assay for Intercellular Adhesion Molecule 1 (ICAM1) Biomarker Activity (AID 2283067). The conditions noted are these: primary human keratinocytes with fibroblasts; actives raise or lower the signal. The gist of the method: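 Human keratinocyte plus foreskin fibroblast primary co-culture was exposed to chemical for 24 h. ICAM-1 was then quantified by ELISA, and the data were fit bidirectionally against DMSO as the negative control and baseline.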

Read-out in experiment [6]: Interferon-gamma inducible Protein 10 (IP10), CXCL10 (gene 3627)
Kind of experiment: BSK_KF3CT_IP10: BioMAP Diversity Plus: KF3CT Assay for Interferon-gamma inducible Protein 10 (IP10) Biomarker Activity (AID 2283068). As to conditions: primary human keratinocytes with fibroblasts; actives raise or lower the signal. In outline: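 Signal is secreted/surface IP-10 by ELISA in a human primary skin co-culture of keratinocytes and foreskin fibroblasts, taken 24 h post-dosing; DMSO served as negative control.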

Experiment [7] is described as follows: BSK_KF3CT_SRB: Viability Assessment in the BioMAP Diversity Plus: KF3CT Assay (AID 2283069).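 Further: total protein by sulforhodamine B staining as a cytotoxicity measure; read 24 h after compound addition; fitted for both signal gain and loss against DMSO baseline.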 As to conditions: primary human keratinocytes with fibroblasts. The gist of the method:
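SRB read-out at 560 nm (0.1% stain, TCA-fixed cells) gauges overt cytotoxicity in a human skin keratinocyte–fibroblast co-culture 24 h post-dosing. Signal change was fitted bidirectionally relative to DMSO control.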

Read-out in experiment [8]: Interleukin-1 alpha (IL1a), IL1A (gene 3552)
Kind of experiment: BSK_KF3CT_IL1a: BioMAP Diversity Plus: KF3CT Assay for Interleukin-1 alpha (IL1a) Biomarker Activity (AID 2283070). The conditions noted are these: primary human keratinocytes with fibroblasts; actives raise or lower the signal. In outline:
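Primary skin co-culture (keratinocytes, foreskin fibroblasts), 24 h exposure; ELISA for IL-1a; bidirectional curve fit vs DMSO.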

Read-out in experiment [9]: TIMP metallopeptidase inhibitor 2 (TIMP2), TIMP2 (gene 7077)
The experiment in a line: BSK_KF3CT_TIMP2: BioMAP Diversity Plus: KF3CT Assay for TIMP metallopeptidase inhibitor 2 (TIMP2) Biomarker Activity (AID 2283071). The conditions noted are these: primary human keratinocytes with fibroblasts; actives raise or lower the signal. The gist of the method: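 Measurements come from ELISA detection of TIMP-2 at 24 hours in a dosed human keratinocyte and foreskin fibroblast co-culture. DMSO serves as negative control and baseline.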

Read-out in experiment [10]: Plasminogen activator inhibitor-1 (PAI1), SERPINE1 (gene 5054)
Kind of experiment: BSK_hDFCGF_PAI1: BioMAP Diversity Plus: hDFCGF Assay for Plasminogen activator inhibitor-1 (PAI1) Biomarker Activity (AID 2283066). As to conditions: primary human foreskin fibroblasts; actives raise or lower the signal. The gist of the method: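 Human skin fibroblast cultures receive chemical for 24 h before PAI-1 is measured by ELISA; signal changes are fitted bidirectionally against DMSO-treated wells.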

As for `CCCCC(CC)COC(=O)CCCCC(=O)OCC(CC)CCCC` (stereo not given), the outcome in experiment [1], in experiment [2], in [3], in [4], in experiment [5] and in [6] was inactive. Besides, the outcome in experiment [7], in experiment [8] and in experiment [9] was inactive.

Consider `NC(=O)N(O)[C@@H]1C=C[C@H](Oc2cccc(Oc3ccc(F)cc3)c2)C1`, for which the outcome in [1], in [2], in experiment [3], in experiment [5], in experiment [7] and in experiment [8] was inactive. Further, in [9], the result was inactive. Also, the AC50 in experiment [4] was 8.65 µM (active); in experiment [6], 20 µM (active).

Turning to `CC(C)(C)c1cc(C(C)(C)C)c(O)c(C(C)(C)C)c1`, the AC50 in experiment [1] was 31.8 µM (active); in experiment [3], 33.1 µM (active); in experiment [4] it was 31.5 µM (active); in [10] it was 32.2 µM (active); in experiment [6], 32.8 µM (active). Further, the result in experiment [5], in [7], in experiment [8] and in [9] was inactive.

Regarding `CCCCCCCCC(=O)O`, the outcome in experiment [1], in experiment [3], in experiment [4], in experiment [5], in experiment [6] and in [7] was inactive. In addition, the outcome in [8] and in experiment [9] was inactive.

With `CCN(CC)CCNc1ccc(CNC=O)c2sc3ccc(OC)cc3c(=O)c12`, the AC50 in experiment [1] was 13.1 µM (active); in experiment [3] it was 10.7 µM (active); in experiment [10] it was 11 µM (active); in experiment [5], 31.6 µM (active); in experiment [6], 30.8 µM (active); in experiment [7] it was 26.4 µM (active). In addition, the values for the AC50 in [8] and in [9] were 22.3 µM (active) and 25 µM (active), respectively.

On to `c1ccc2cc3c(ccc4ccccc43)cc2c1`, for which the outcome in [1], in experiment [3], in experiment [4], in experiment [5], in experiment [6] and in experiment [7] was inactive. The result in experiment [8] and in experiment [9] was inactive.

Turning to `COc1ccc([N+](=O)[O-])cc1N`, the result in experiment [1], in experiment [3], in experiment [5], in [6], in [7] and in [8] was inactive. Also, the result in experiment [9] was inactive.

As to `CC(=O)CC(C)(C)O`, the outcome in experiment [1], in [3], in [10], in experiment [5], in [6] and in [7] was inactive. The outcome in experiment [8] and in experiment [9] was inactive.

Consider `CC1=C(/C=C/C(C)=C/C=C/C(C)=C/C(=O)O)C(C)(C)CCC1`, for which the AC50 in experiment [1] is 31.2 µM (active); in [4] it was 18.5 µM (active); in [5], 30.6 µM (active); in [6], 25.6 µM (active); in [7], 32.8 µM (active); in experiment [8], 33.6 µM (active). Moreover, in [9], the AC50 is 32.3 µM (active).

As for `C#C[C@]1(O)CC[C@H]2[C@@H]3CCC4=CC(=O)CC[C@@H]4[C@H]3CC[C@@]21C`, the result in [1], in experiment [3], in experiment [10], in experiment [5], in experiment [6] and in experiment [7] was inactive. Further, the result in experiment [8] and in experiment [9] was inactive.

With `CCCCC(CC)COC(=O)CCCCC(=O)OCc1ccccc1` (stereo not given), the outcome in experiment [1], in experiment [3], in experiment [10], in experiment [5], in experiment [6] and in [7] was inactive. The result in [8] and in experiment [9] was inactive.

Consider `Cc1cc(CCN2CCN(c3nsc4ccccc34)CC2)cc2c1NC(=O)CC2(C)C`, for which the AC50 in experiment [1] was 9.33 µM (active); in [3], 8.43 µM (active); in experiment [5], 29.6 µM (active); in experiment [6], 33.4 µM (active); in experiment [7], 11.7 µM (active); in [8], 26.6 µM (active). Moreover, the AC50 in experiment [9] was 20 µM (active).

As for `CCCCCCC(=O)O`, the result in [1], in experiment [3], in experiment [4], in experiment [5], in experiment [6] and in experiment [8] was inactive. The result in experiment [9] was inactive.

As to `CC(C)(C)c1cccc(C(C)(C)C)c1O`, the half-maximal activity concentration (AC50) in experiment [1] is 36.3 µM (active); in experiment [3] it was 35.9 µM (active); in experiment [4], 35.5 µM (active); in experiment [5] it was 37.9 µM (active); in [6], 37.5 µM (active); in [7], 33.8 µM (active). In addition, the AC50 was 31 µM (active) in [8] and 37.1 µM (active) in [9].

Regarding `CCCCCCCCOC(=O)CCCCCCCCC(=O)OCCCCCCCC`, the result in [1], in experiment [3], in experiment [10], in experiment [5], in experiment [6] and in experiment [7] was inactive. Further, the result in [8] and in [9] was inactive.

In the case of `ClC1=C(Cl)C(Cl)(Cl)C(Cl)=C1Cl`, the AC50 in [1] is 12.4 µM (active); in experiment [3] it was 13.9 µM (active); in [4], 6.75 µM (active); in experiment [5] it was 9.94 µM (active); in experiment [6], 8.82 µM (active); in [7], 7.42 µM (active). The figures for the AC50 in [8] and in experiment [9] were 7.98 µM (active) and 11.8 µM (active), respectively.

Take `CN1CCN(c2ccccc2/C=C2\SCCN(c3ccc(Cl)c(Cl)c3)C2=O)CC1`: the AC50 in experiment [1] is 33.7 µM (active); in experiment [3] it was 38 µM (active); in [10], 9.63 µM (active); in experiment [5] it was 31.8 µM (active); in [6] it was 28.5 µM (active); in experiment [7], 30.8 µM (active). Further, the figures for the AC50 in experiment [8] and in [9] were 30.6 µM (active) and 28.1 µM (active), respectively.

Source of the values: PubChem BioAssay (EPA / NIEHS).
